In PubChem BioAssay AID435030 (The Scripps Research Institute Molecular Screening Center, 2010) one finds inhibition data, which are given here for 88 compounds.

Out of some 330,000 compounds screened, about 940 (0.28%) were called active. The list comes from a sample in which actives are over-represented; it also holds similar structures and randomly drawn compounds. Values without a mark were called inactive. No stated cut-off is given here; in the data, active means inhibition above about 12%; inactive means the rest.

The experiment in a line: reduced growth of AddAB-expressing E. coli cells – absorbance, AddAB inhibitor project, primary screen (AID 435030).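 Further: 0% = vehicle wells of infected cells.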 The note with it: E. coli expressing H. pylori AddAB, at 11.9 µM, active compounds read high.
By inhibition is commonly meant the drop in the measured response relative to a control, in per cent. Regarding `O=C(CSc1ccc(-c2ccccn2)nn1)Nc1ccccc1`, the inhibition is 12.4% (active).

`CCOc1ccc(C(C)=O)cc1COC(=O)CN1C(=O)NC2(CCCC2)C1=O`: the inhibition was 0.34%.

Consider `O=C(c1[nH]ncc1-c1ccc(Cl)cc1)C1CO1` (stereo not drawn), for which the inhibition was 12.5% (active).

Regarding `Cc1nc2ccccc2nc(=O)c1NNc1ccc([N+](=O)[O-])cc1`, the inhibition was 0.52%.

Regarding `COc1ccc(CNC(=O)CN(Cc2ccc(Cl)cc2)S(C)(=O)=O)cc1`, the inhibition is 3.57%.

In the case of `Cc1noc(C)c1C(=O)OC(C)C(=O)Nc1ccc2c(c1)OCO2` (stereo not drawn), the inhibition was 1.01%.

For the compound `CCCC(=O)OCC(=O)Nc1cc(Cl)ccc1[N+](=O)[O-]`, the inhibition is 0.77%.

With `CNc1ccc(SC#N)cc1`, the inhibition is 3.2%.

`Cc1cc(OC(C)C(=O)Nc2ccc(S(=O)(=O)Nc3onc(C)c3C)cc2)cc(C)c1Cl` (stereo not drawn): the inhibition was -1.11%.

Regarding `O=C(OCC1O[C@@H](OC(=O)c2cc(O)c(O)c(O)c2)[C@@H](OC(=O)c2cc(O)c(O)c(O)c2)[C@@H](OC(=O)c2cc(O)c(O)c(O)c2)[C@@H]1OC(=O)c1cc(O)c(O)c(O)c1)c1cc(O)c(O)c(O)c1` (stereo partly drawn), the inhibition is 27.8% (active).

As for `O=C(C1=C(O)C(=O)N(CCOCCO)C1c1ccccn1)c1cccs1` (stereo not drawn), the inhibition is -0.51%.

Turning to `CN1CCN(c2cc3c(cc2F)c(=O)c(C(=O)O)cn3CCF)CC1`, the inhibition is 98.6% (active).

With `Cc1ccc(O)c(NC(=O)c2cc(-c3ccco3)on2)c1`, the inhibition was 2.66%.

For the compound `Cc1cccc(NC(=O)c2ccc([N+](=O)[O-])o2)c1`, the inhibition is 38.2% (active).

Take `O=C(CCNS(=O)(=O)c1ccccc1)NCCSc1ccc(Br)cc1`: the inhibition was -1.46%.

On to `CCNc1nc(NC(C)C)nc(N2CC(=O)N(CC(=O)OCC)C2=N)n1`, for which the inhibition is -0.43%.

In the case of `CC(C)(C)SCCSC1=CC(=O)CC(c2ccccc2)C1` (stereo not drawn), the inhibition is 0.25%.

As for `O=C1CCC(=O)N(O)CCCCCNC(=O)CCC(=O)N(O)CCCCCNC(=O)CCC(=O)N(O)CCCCCN1`, the inhibition was 35.8% (active).

For the compound `COC(=O)c1cc(S(=O)(=O)N2CCC(C(N)=O)CC2)oc1C`, the inhibition is -2.11%.

`O=c1ccc2c(-c3ccccc3S(=O)(=O)O)c3ccc(O)c(O)c3oc-2c1O`: the inhibition is 22.5% (active).

Consider `CC(=O)N(O)CCCCCNC(=O)CCC(=O)N(O)CCCCCNC(=O)CCC(=O)N(O)CCCCCNC(=O)CCC(=O)O`, for which the inhibition is 22% (active).

For `COc1ccc(CNC(=O)CN(c2ccc(OC)c(Cl)c2)S(=O)(=O)c2ccc(C)cc2)cc1`, the inhibition was 0.77%.

Regarding `CCC(C)[C@H]1COCCS(=O)(=O)N1Cc1ccc(C)cc1` (stereo partly drawn), the inhibition was 2.11%.

Regarding `O=C(Nc1ccc2c(c1)CCC2)c1ccc(Br)s1`, the inhibition is 0.08%.

`Cc1ccc(S(=O)(=O)N2CCN(C(=O)Cn3c(=O)cnc4ccccc43)CC2)c(C)c1`: the inhibition was 0.34%.

On to `CC1CCCC(C)N1C(=O)CN1CCN(c2nc(-c3ccc(F)cc3)cs2)CC1` (stereo not drawn), for which the inhibition is 1.81%.

With `Cc1cc(C)cc(C(=O)NC2C(=O)N3C(C(=O)O)=C(CSc4nnc(C)s4)CSC23)c1` (stereo not drawn), the inhibition is -1.61%.

For `O=C(/C=C/c1ccc([N+](=O)[O-])o1)NNC(=O)c1ccc(F)cc1`, the inhibition is 97.8% (active).

With `Cc1cc(=O)n2nc(N3CCCC(C(=O)NCCC4=CCCCC4)C3)sc2n1` (stereo not drawn), the inhibition was 0.49%.

Turning to `CS(=O)(=O)N(CC(=O)Nc1ccc(Cl)c(Cl)c1)C1CCCCC1`, the inhibition is -0.7%.

On to `CSC(=S)N/N=C/c1c[nH]c2ccccc12`, for which the inhibition is 14.4% (active).

Turning to `COC(=O)C1=C(Nc2ccc(C)cc2)C=C(C)C(C(=O)OC)C1c1ccc(F)cc1` (stereo not drawn), the inhibition was 1.3%.

Consider `Oc1cccc(/C=N/Nc2ccc(Cl)nn2)c1O`, for which the inhibition was 13.3% (active).

Take `O=C(OCC(=O)N1CCN(C(=O)c2ccco2)CC1)c1c(Cl)cccc1Cl`: the inhibition is 1.58%.

With `C=CC(=O)OCCOCCOCCOCCOC(=O)C=C`, the inhibition is -0.85%.

In the case of `CN(NC(=O)C1CC(=O)N(c2ccccc2)C1)C1=NS(=O)(=O)c2ccccc21` (stereo not drawn), the inhibition was 1%.

In the case of `Cc1onc(NC(=O)c2ccc([N+](=O)[O-])o2)c1Br`, the inhibition is 9.34%.

In the case of `NC(=O)C1CCN(C(=O)c2ccc3c(=O)n(Cc4cccc(Br)c4)c(=S)[nH]c3c2)CC1`, the inhibition was 1.96%.

Regarding `O=C(Nc1cccc(S(=O)(=O)N2CCOCC2)c1)C12CC3CC(CC(C3)C1)C2`, the inhibition is 0.82%.

For `CCOc1cc(S(=O)(=O)NCc2ccc3c(c2)OCO3)ccc1F`, the inhibition was 1.89%.

For the compound `O=C(Nc1cccc(O)c1)c1ccc(C(=O)c2ccccc2)o1`, the inhibition was 1.45%.

As for `CN1C(=O)c2ccc(C(=O)Nc3ccc(Br)cn3)cc2C1=O`, the inhibition is -3.02%.

As for `O=C1N[C@H](Cc2ccccc2)C(=O)N[C@H]1Cc1cn(S(=O)(=O)c2ccccc2)c2ccccc12`, the inhibition is 3.88%.

As for `COC(=O)C1(C)NC(c2ccc(F)cc2)C2C(=O)N(c3ccccc3)C(=O)C21` (stereo not drawn), the inhibition is 1.16%.

Regarding `COC(=O)c1oc2ccc(Br)cc2c1NC(C)=O`, the inhibition is -2.24%.

With `O=C(NCC#CCSc1nnc(-c2cccc3ccccc23)o1)c1cccs1`, the inhibition is 12.4% (active).

On to `CCOCCCn1c(NN)nc2ccccc2c1=O`, for which the inhibition was 1.87%.

In the case of `COC(=O)c1cc(S(=O)(=O)Nc2ccc(C)c(F)c2)c[nH]1`, the inhibition is 2.73%.

In the case of `Cc1nnc(SCC2=C(C(=O)O)N3C(=O)C(NC(=O)Cn4nc(C)c(Cl)c4C)C3SC2)s1` (stereo not drawn), the inhibition was -3.23%.

`O=C(CSc1ccc(-c2ccco2)nn1)Nc1cccc(F)c1`: the inhibition was 1.52%.

`N#Cc1ccc(OCCN2C(=O)NC3(CCSC3)C2=O)cc1` (stereo not drawn): the inhibition is -2.01%.

With `Cc1noc(NS(=O)(=O)c2ccc(NC(=O)C34CCC(CC3)C4)cc2)c1C`, the inhibition was 1.62%.

On to `Cc1cc(S(=O)(=O)c2cc3ccc(O)c(C)c3oc2=O)ccc1F`, for which the inhibition was 0.08%.

For `CCOC(=O)c1ccc(NC(=O)Cc2cccs2)cc1`, the inhibition was 3.49%.

Turning to `CCn1cc(S(=O)(=O)c2cccc(C)c2)c(=O)c2cc(F)c(N3CCN(C)CC3)cc21`, the inhibition is -1.64%.

Consider `CC(=O)NN1C(=O)c2ccccc2NC1c1ccccc1` (stereo not drawn), for which the inhibition is 0.33%.

On to `O=C(NC(=O)N1CCSCC1)c1c(Cl)cccc1Cl`, for which the inhibition is 1.83%.

Turning to `COc1cccc(NC(=O)C(Sc2nc3ccccc3c(=O)n2CC(C)C)c2ccccc2)c1` (stereo not drawn), the inhibition was 2.26%.

Consider `CC(C)(C)NC(=O)COC(=O)c1cc(Cl)ccc1[N+](=O)[O-]`, for which the inhibition is 57.9% (active).

Turning to `O=C(Cc1ncc(C(F)(F)F)cc1Cl)Nc1cccc(Br)c1`, the inhibition was 0.17%.

As for `CCN1CCC2(CCN(Cc3cn[nH]c3-c3ccc(OC)c(F)c3)C2)C1` (stereo not drawn), the inhibition was 0.65%.

As to `CCOc1ccc(C(C)=O)cc1COC(=O)CNC(=O)c1cccs1`, the inhibition is 3.06%.

`CCOc1ccccc1NC(=O)COc1ccc(S(=O)(=O)N2CCCC2)cc1`: the inhibition was 2.68%.

In the case of `CCn1cc(C(=O)NCCO)c(=O)c2cc(F)c(N3CCN(C)CC3)cc21`, the inhibition was 98.8% (active).

With `Cc1ncoc1C(=O)NCCC(c1ccccc1)c1ccccc1`, the inhibition was 0.08%.

Turning to `C=CCOc1cccc(CNCc2cccnc2)c1`, the inhibition is 4.34%.

As to `Cc1ccc(SCc2c(C(=O)N/N=C/c3cccnc3)nnn2-c2nonc2N)cc1`, the inhibition was 3.86%.

For the compound `COc1ccc(Br)cc1/C=N/Nc1ccc(Cl)c(C(=O)O)c1`, the inhibition is 1.8%.

On to `O=C(COC(=O)Cn1[nH]c(=O)c2ccccc2c1=O)Nc1c(Cl)cccc1C(F)(F)F`, for which the inhibition is -0.85%.

In the case of `O=C(O)C(c1ccccc1)N1C(=O)/C(=C\c2ccc(-c3cccc(Cl)c3)o2)SC1=S` (stereo not drawn), the inhibition was 1.17%.

Regarding `Cc1cccc(NC(=O)Cn2cc(C(=O)c3ccco3)c3ccccc32)c1`, the inhibition was 13.8% (active).

`COc1nc(N(C)C)nc(N2CC(=O)N(CCNS(=O)(=O)c3ccc(C)cc3)C2=N)n1`: the inhibition was -0.32%.

`COc1ccc(OC)c(NC(=O)C2CCCN2S(=O)(=O)c2cccc3nsnc23)c1` (stereo not drawn): the inhibition is 2.19%.

Regarding `Cc1cc([N+](=O)[O-])nn1CC(=O)Nc1ccc(Cc2ccncc2)cc1`, the inhibition was -1.17%.

On to `O=C(OCC(=O)c1cccs1)C1=COCCO1`, for which the inhibition is 3.94%.

Turning to `O=C1/C(=C/c2cccs2)SC(=S)N1C1CCS(=O)(=O)C1` (stereo not drawn), the inhibition is -0.44%.

As to `Cc1ccc(S(=O)(=O)c2ccc(Cl)cc2)cc1S(=O)(=O)NC(C(=O)O)C(C)C` (stereo not drawn), the inhibition was 3.7%.

Consider `C=C1c2c(Cl)ccc(O)c2C(O)=C2C(=O)[C@]3(O)C(O)=C(C(N)=O)C(=O)[C@@H](N(C)C)[C@@H]3[C@@H](O)C12` (stereo partly drawn), for which the inhibition was 103% (active).

With `CCOC(=O)c1sc(/N=C/C2=C(O)CC(C)(C)CC2=O)c(C(=O)OCC)c1C`, the inhibition is -0.77%.

Take `Cc1ccc(Cn2c(=N)c(S(=O)(=O)c3ccc(C)cc3)cc3c(=O)n4ccccc4nc32)cc1`: the inhibition was 1.33%.

With `CC1CN(C(=S)Nc2ccccc2F)CC(C)O1` (stereo not drawn), the inhibition is -1.09%.

As to `CCCCOc1ccc(Cl)cc1CSc1nncn1N`, the inhibition was 0.43%.

`Nc1nonc1-n1nnc(C(=O)N/N=C/c2c[nH]c3ccccc23)c1-c1ccccc1`: the inhibition was 0.34%.

Turning to `CCn1c(=S)sc2c(=O)n(CC(=O)Nc3ccc(OC)cc3)c(C)nc21`, the inhibition was 0.15%.

Take `O=C1c2ccccc2NC(c2ccc(-c3cccc(Cl)c3)o2)N1O` (stereo not drawn): the inhibition was 21.1% (active).

Consider `O=C(c1n[nH]c2c1CCC2)N1CCCC(Nc2cccc(F)c2)C1` (stereo not drawn), for which the inhibition was 2.86%.

For `COC(=O)C1=C(C)N(C)C(=O)NC1c1ccc([N+](=O)[O-])o1` (stereo not drawn), the inhibition was 3.34%.

For the compound `C#CCSc1nnc(-c2sc3ccccc3c2Cl)o1`, the inhibition was 1.12%.
